High-throughput results: PubChem, National Center for Advancing Translational Sciences (NCATS)
Only some compounds are listed: those with a hit (about 21% of all), similar ones and a draw of the others.
Pf growth 96h – P. falciparum growth inhibition at 96 hour, primary screen for plastid delayed-death inhibitors; AID 504834; P. falciparum luciferase reporter growth, 96 h; Potency, µM (series often up to 28.7 µM), inactives show top-dose activity change, negative = inhibition, usual class: inhibitors; actives 6.9% (n = 320,000); note: potency is the fitted concentration of half-maximal effect; % is set by controls: 0 for no effect and ±100 for the full control effect
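Cell-based qHTS: luciferase-tagged P. falciparum in erythrocytes (2% hematocrit, 0.05% parasitemia final) incubated with compounds for 96 hours, 37 C, 5% CO2; luciferase detection reagent then added and luminescence measured.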
Shiga inhibitor – inhibitors of Shiga toxin in Vero cells. Vero cells, Shiga toxin protein synthesis inhibition reporter. inhibition, % at 38.7 µM. actives 9.2% (n = 290,000); in the data active = inhibition mostly above about 28%, no sharp cut-off; inactive = mostly below about 43%; note: 0% is about no effect
AMA1 RON2 block – inhibitors of Plasmodium falciparum AMA1-RON2 interaction; actives 0.2% (n = 360,000); AID 720542; Potency, µM (top dose mostly 58.2 µM), for inactives: top-dose activity change, negative = inhibition, usual class: inhibitors; AlphaScreen AMA1-biotinylated RON2 peptide binding;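 note: potency is the fitted concentration of half-maximal effect; 0% = vehicle wells and -100% = peptide control; nearly all actives have a fitted effect of over 45% in size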
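AMA1 (3D7) with his tag at 25 nM final met compounds first, then biotinylated RON2 peptide at 25 nM; detection used donor plus acceptor beads, 10 µg/mL apiece, read by AlphaScreen after 30 min at room temperature.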
Pf growth 48h – P. falciparum growth inhibition at 48 hours (one generation); P. falciparum luciferase growth in erythrocytes, 48 h; Potency, µM (series often up to 28.7 µM), inactives show at the highest dose activity change, negative = inhibition, hits mostly inhibitors; actives 5.9% (n = 310,000); note: potency is the fitted concentration of half-maximal effect; % is set by controls: 0 for no effect and ±100 for the full control effect
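A one-generation exposure of luciferase-tagged malaria parasites in RPMI 1640/Albumax erythrocyte culture, 37 C and 5% CO2. Inhibition is inferred from decreased luminescence after adding detection reagent.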
Cycloheximide cs – affects cycloheximide protein synthesis inhibition readout, counter-screen. AID 2314. cell reporter, cycloheximide protein synthesis inhibition counterscreen. max response, %. actives 12% (n = 300,000); in the data active = max response mostly above about 13%, no sharp cut-off; inactive = mostly below about 14%; note: read at 38.3 µM for the half of the compounds with a filed dose; 0% is about no effect
HCV inhibitor – inhibitors of hepatitis C virus infection; Huh7.5.1 HCVcc-Cre infection, luciferase reporter, 44 h; Potency, µM (highest dose often 41.8 µM), for inactives: at the highest dose activity change, negative = inhibition, usual class: inhibitors; AID 651820; actives 3.4% (n = 340,000); note: potency is the fitted concentration of half-maximal effect; % is set by controls: 0 for no effect and ±100 for the full control effect
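1,000 cells/well; 4 h culture; + compound; + HCVcc-Cre (~0.5 moi); 44 h; luciferase substrate, RT 15 min; read 15 sec.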
* = called active by the depositor; ? = inconclusive; / = not tested or not shown; [ ] = dose if it differs, or a comment. Unless noted, calls come from the whole dose curve; as a rule, active = well fitted curve in the direction sought with a large enough effect; inconclusive = small, poorly fitted or top-dose-only effect, or another doubt; inactive = no such curve, though single readings can be large; an effect the other way counts as inactive or inconclusive.

SMILES | Pf growth 96h | Shiga inhibitor | AMA1 RON2 block | Pf growth 48h | Cycloheximide cs | HCV inhibitor
COC(=O)c1ccc(/C=N/Nc2nc3ccccc3[nH]2)cc1 | ? | 151* | 5% | ? | 47* | 3%
Brc1ccc(C2=CSC3=NCCN23)cc1 | 29% | 7 | -1% | ? | -2 | -20%
CC(=O)/C=C\c1ccccc1OC(=O)c1cc2ccccc2oc1=O | -26% | 2 | -21% | -7% | 11* | 8%
NNC(=O)[C@H](Cc1ccccc1)NC(=O)Nc1ccc2c(c1)OCCO2 | ? | -3 | 37% | 9.3µM* | 2 | 5%
CC(C)(C)c1cc(NC(=O)c2cccs2)no1 | / | / | 3% | / | / | -14%
COc1cccc(/C=C2/C(=O)NN(c3ccc(C)c(C)c3)C2=O)c1 | -4% | 19 | 14% | ? | 8.5* | 17%
Nc1c(C=C2C=CC(=O)C=C2)c(=O)nc2snc(SCc3ccccc3)n12 | 33% | 47* | 47% | 1% | 33* | 7%
CN(C)S(=O)(=O)c1ccc2c(c1)Cc1cc(S(=O)(=O)N(C)C)ccc1-2 | 22% | -4 | 2% | 11% | 7 | 2%
C[C@@H]1CN([C@H](C)CO)C(=O)CCCn2cc(nn2)CO[C@H]1CN(C)C(=O)Nc1cccc(C(F)(F)F)c1 | / | / | 19% | / | / | /
CCOc1ccc(CNS(=O)(=O)c2cc(-c3cc(C)no3)ccc2OC)cc1OC | 32% | -2 | -9% | -5% | 12 | -11%
CCc1ccc(OCCCC(=O)Nc2ccc(S(N)(=O)=O)cc2)cc1 | 90% | -19 | -19% | -23% | -3 | 4%
CCCNC(=O)c1ccc(N2CCC3(CC2)CC(c2cccc(Br)c2)=NO3)c([N+](=O)[O-])c1 | 6.6µM* | -4 | -6% | ? | 2 | ?
COc1cc(NC(=O)c2cc(Cl)nnc2Cl)cc(OC)c1OC | ? | -2 | 5% | 12µM* | -1 | -3%
CC(C)Sc1nc(N2CCOCC2)c2c3c(sc2n1)COC(C)(C)C3 | ? | -20 | -7% | ? | -2 | ?
O=C(CN1CCC(n2nnc3cc(C(F)(F)F)ccc32)CC1)Nc1ccc2c(c1)OCCO2 | 11% | 91 | 17% | 12µM* | 46* | ?
CC(=O)OCC1CC(COC(C)=O)C(COC(C)=O)CC1COC(C)=O (stereo not drawn) | / | / | -14% | / | / | 39%
Cc1nnc(NC(=O)C2CCN(S(=O)(=O)c3ccc(F)c(Cl)c3)CC2)o1 | 15µM* | / | 44% | 6.6µM* | / | 15%
CSCC[C@H](NC(=O)[C@H](CC(C)C)NC(=O)[C@H](Cc1c[nH]c2ccccc12)NC(=O)[C@H](CCC(N)=O)NC(=O)[C@@H](NC(=O)[C@H](Cc1ccccc1)NC(=O)[C@H](CC(=O)O)NC(=O)[C@H](CCC(N)=O)NC(=O)[C@H](C)NC(=O)[C@H](CCCNC(=N)N)NC(=O)[C@H](CCCNC(=N)N)NC(=O)[C@H](CO)NC(=O)[C@H](CC(=O)O)NC(=O)[C@H](CC(C)C)NC(=O)[C@H](Cc1ccc(O)cc1)NC(=O)[C@H](CCCCN)NC(=O)[C@H](CO)NC(=O)[C@H](Cc1ccc(O)cc1)NC(=O)[C@H](CC(=O)O)NC(=O)[C@H](CO)NC(=O)[C@@H](NC(=O)[C@H](Cc1ccccc1)NC(=O)[C@@H](NC(=O)CNC(=O)[C@H](CCC(N)=O)NC(=O)[C@H](CO)NC(=O)[C@@H](N)Cc1cnc[nH]1)[C@@H](C)O)[C@@H](C)O)C(C)C)C(=O)N[C@@H](CC(N)=O)C(=O)N[C@H](C(=O)O)[C@@H](C)O | / | -8 | / | / | 18 | /
Cc1ccc(OCC(=O)Nc2ccc(N3CCCC3)cc2)cc1C | -6% | -11 | -25% | 12µM* | -1 | ?
N/C(=N\OC(=O)CCc1ccccc1)c1ccccc1Cl | ? | 107* | 19% | 10%[5.75 µM] | 28* | -4%
CCNC(=O)C1(C)CCCN1Cc1ccccc1Cl (stereo not drawn) | / | / | -3% | / | / | /
Cc1ccc(OCc2cc(C(=O)N(C)CC3CCOCC3)no2)cc1C | ? | 133* | -16% | -15% | 77* | -20%
O=[N+]([O-])c1cccnc1N/N=C/c1ccccc1O | 261% | 78* | 30% | 136% | 43* | ?
CCNC(=O)C1(C)CCCN(C(=O)c2cc3ccccc3s2)C1 (stereo not drawn) | / | / | 3% | / | / | /
COc1ccc(-n2nnnc2C(c2ccccc2)N2CCN(C/C=C/c3ccccc3)CC2)cc1 (stereo not drawn) | / | / | -28% | / | / | /
SMILES | Pf growth 96h | Shiga inhibitor | AMA1 RON2 block | Pf growth 48h | Cycloheximide cs | HCV inhibitor
CCc1ccc(N(CC(=O)NC(C)(C)CC)C(=O)CCC(=O)Nc2nccs2)cc1 | -80% | -9 | 4% | -29% | -2 | 20%
CCOCCCNC(=O)c1ccc(OC)cc1 | / | 32 | -19% | 58% | 21* | 3%
CCOc1ccccc1C(=O)Oc1ccc2ccc(=O)oc2c1 | ? | -10 | 15% | 20% | -1 | 7%
COc1ccc(N(CC(=O)N2CCN(Cc3ccccc3)CC2)S(C)(=O)=O)cc1 | 379% | -7 | -1% | -7% | 0 | 15%
O=C(N/N=C/c1ccncc1)c1sc2ccccc2c1Cl | ? | 18 | 15% | -8% | 13 | 4%
COc1cccc(CN2CCCC(C(=O)N3CCCCC3)C2)c1 (stereo not drawn) | 27% | 3 | 6% | 27% | -4 | 4%
O=C1c2oc3ccc(Cl)cc3c(=O)c2C(c2cccc(Br)c2)N1CCO (stereo not drawn) | 1%[5.75 µM] | 8 | 0% | 12µM* | -3 | ?
O=[N+]([O-])c1ccc(Nc2nccc(Cl)n2)cc1 | / | / | 2% | / | / | -8%
CCCOc1ccc(C(C)=O)cc1CN1CCOCC1 | 10% | -8 | -1% | -4% | -3 | 13%
Cc1ccc(-n2c(SCC(=O)O)nc3sc4c(c3c2=O)CCCC4)cc1 | 2.9µM* | 44 | -11% | 11% | 5 | -6%
COc1ccc(N2CCN(CCNC(=O)Nc3ccc(C)cc3Cl)CC2)cc1 | 2.3µM* | -2 | -3% | 1% | -3 | -24%
CCOc1ccccc1NC(=O)C(OC(=O)c1ccc(NC(=O)CC#N)cc1)c1ccccc1 (stereo not drawn) | 2.3µM* | / | -3% | 5.2µM* | / | ?
COc1ccc(C2OCC(C)(C)CO2)cc1OC | / | / | -2% | / | / | 16%
CCOc1ccc(OCCSc2nnnn2-c2ccccc2)cc1 | / | -7 | 32% | 17% | -1 | -14%
S=C(Nc1ccc(Oc2ccccc2)cc1)NC1CCCC1 | 55% | 3 | 9%[2.32 µM] | -2% | 11 | -1%
C/C(=N\NC(=O)c1csc(C)c1C)c1ccco1 | 81% | 62* | 27% | 163% | 37* | 8%
COc1ccc(-c2ccc(-c3nnn(CC(C)=O)n3)cc2)cc1 | -1% | 93* | -2% | 176% | 35* | -12%
O=C(NCc1ccccc1)c1cc(C2CCCCN2C(=O)c2cccs2)on1 (stereo not drawn) | / | / | 4% | / | / | /
